These results are taken from PubChem BioAssay AID686979 (National Center for Advancing Translational Sciences (NCATS), 2013).

Among all 420,000 compounds or so, about 50,000 (12%) were called active. Roughly 26% stayed inconclusive and do not appear here. Calls follow the shape of the dose curve; as a rule, active = well fitted inhibition curve with a large enough effect; inconclusive = small, poorly fitted or top-dose-only effect; inactive = flat fitted curve, though single readings scatter. The entries come from a sample that favours actives as a whole. A call without a number means that no potency is given here.
Potency is read from the fitted curve at half-maximal effect.

This assay can be described thus: qHTS for Inhibitors of human tyrosyl-DNA phosphodiesterase 1 (TDP1): qHTS in cells in presence of CPT. Also: nearly all actives have a fitted effect of over 55% in size. The settings on record: chicken DT40 Tdp1-/-;hTDP1 cells + 20 nM CPT, ATP luminescence, 48 h; series mostly up to 46.2 µM. In short, it runs like this:
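Chicken DT40 Tdp1-/- cells stably complemented with human TDP1 were seeded at 400 cells/well in medium containing 20 nM camptothecin, exposed to pin-transferred compounds, and grown at 37 °C for at least 48 hr. Viability was read as ATP luminescence.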
For orientation: qHTS replaces the single test concentration by a dilution series.
On to `CCNC(=O)C1CCCN(C(=O)c2cc(F)ccc2C)CC1` (centres undefined), for which the Potency entry is “inactive”. With `CCOc1ccc(S(=O)(=O)NCCC(=O)NNC(=O)c2ccc(F)cc2)cc1`, the Potency entry was “inactive”.

With `COc1ccc(NC(=O)CN(C)C(=O)Cc2coc3cc(C)c(C)cc23)cc1`, the Potency entry was “inactive”.

`CCC(c1nnnn1C1CCCC1)N(Cc1cccs1)Cc1cc2cccc(C)c2[nH]c1=O` (centres undefined): the Potency is 20.6 µM (active).

Consider `O=C(NCc1ccc(F)cc1)C1CCC(CNc2c(N3CCOCC3)c(=O)c2=O)CC1` (centres undefined), for which the Potency entry was “inactive”. Take `CCOC(=O)C1=C(CSc2nccn2C)NC(=O)NC1c1ccc(OC)cc1` (centres undefined): the Potency entry is “inactive”. Consider `CC(=O)N1c2ccc(S(=O)(=O)NCCC(=O)N(C)C3CCCCC3)cc2CC1C` (centres undefined), for which the Potency was 10.3 µM (active). On to `CCn1cc2nc(SCc3cccc(F)c3)n(CCc3ccccc3)c(=O)c2n1`, for which the Potency was 16.4 µM (active). Then `COc1ccc(NC(=O)CN(C)C(=O)CNC(=O)C2CCCCC2)cc1`, with “inactive”; and `COc1ccccc1CNC(=O)CS(=O)(=O)c1cccc2nsnc12`, with “inactive”; and `COc1ccc(Cn2ccnc2SCC(=O)NCc2ccco2)cc1`, with “inactive”. Then `Cc1nc(SCC(=O)Nc2cc(C)on2)c2c(C)c(C)sc2n1`, with “inactive”; and `O=C1CN(C(=O)COC(=O)/C=C/c2ccc(F)cc2)c2ccccc2N1`, with “inactive”; and `CCNS(=O)(=O)c1cc(-c2nnc(Nc3cccc(C(F)(F)F)c3)c3ccccc23)ccc1C`, with 5.8 µM (active). Consider `O=C(COc1ccccc1)N1CCN=C1SCc1cccc(F)c1`, for which the Potency result is “inactive”.

As to `CCCCn1c(SCC(=O)N2CCOCC2)nc2c1c(=O)n(C)c(=O)n2C`, the Potency entry was “inactive”. Then `CC(OC(=O)c1ccc(Cl)cc1O)C(=O)NCCC1=CCCCC1` (centres undefined), with “inactive”; and `Cc1c(C(=O)NCC(c2ccco2)N2CCCC2)oc2ccc(Cl)cc12` (centres undefined), with 20.6 µM (active). With `Cc1cc(C(=O)OCC(=O)N2C(C)CCCC2C)c2ccccc2n1` (centres undefined), the Potency entry was “inactive”. As for `CCOc1ccc(-n2c(SCC(=O)Nc3cc(C(=O)O)ccc3Cl)nc3ccccc3c2=O)cc1`, the Potency entry is “inactive”. For the compound `Cc1cccc(NC(=S)NCCc2ccc(Cl)cc2)c1C`, the Potency is 18.4 µM (active). Then `COc1cccc(NC(=O)CN(C)C(=O)c2cc(Cl)nc3ccccc23)c1`, with “inactive”. As to `COc1ccc(C(=O)NCCSc2ccccc2C)cc1`, the Potency entry was “inactive”. As to `C=CCNC(=S)/N=c1/ccccn1Cc1ccccc1`, the Potency is 7.31 µM (active).

In the case of `CCN1CCN(C(=O)c2cc3cc4ccc(OC)cc4nc3s2)CC1`, the Potency entry is “inactive”. Turning to `CC(C)c1nc(SCC(=O)Nc2cccc(C(=O)O)c2)c2c3c(sc2n1)CCCC3`, the Potency entry was “inactive”. For `O=[N+]([O-])c1ccccc1Nc1ccc(O)cc1`, the Potency result was “inactive”. With `Cc1ccc(/C(N)=N/OC(=O)COc2ccc(Cl)c(C)c2)cc1`, the Potency result is “inactive”.

In the case of `Cc1cc(C(=O)NCCc2ccc(Cl)cc2)c(C)o1`, the Potency entry is “inactive”. `O=C(COC(=O)c1cc(S(=O)(=O)N2CCCCC2)ccc1Cl)NCc1ccco1`: the Potency entry was “inactive”. On to `COC(=O)c1sccc1NC(=S)Nc1ccc(C)cc1`, for which the Potency result is “inactive”. The entry for `O=C1C2CCCN2C(=O)N1CCCCN1CCN(c2cccc(C(F)(F)F)c2)CC1` (centres undefined) is “inactive”; for `CCOC(=O)N1CCC(Nc2c(NCCCN3CCN(CC)CC3)c(=O)c2=O)CC1` it is “inactive”. As for `CCc1nc2ccc(C(=O)N3CCN(c4cccc(Cl)c4)CC3)cc2nc1CC`, the Potency result is “inactive”.

For `O=C(CSc1nc(O)c(Cc2ccccc2)c(=O)[nH]1)Nc1nc2c(s1)CCCC2`, the Potency entry is “inactive”. For `Cc1c(Br)c([N+](=O)[O-])nn1CC(=O)N1CCN(Cc2ccccc2)CC1`, the Potency entry is “inactive”.

Turning to `Cc1ccc(C(C)NC(=O)Cn2nc(C)c([N+](=O)[O-])c2C)cc1` (centres undefined), the Potency result is “inactive”.

On to `O=C(c1ccc(S(=O)(=O)N2CCOCC2)cc1)N1CCN(c2ccccc2)CC1`, for which the Potency result was “inactive”. Then `Cc1ccc(NC(=O)CSc2nnc3[nH]c(=O)cc(C)n23)cc1Cl`, with “inactive”; and `Cc1ccccc1N/N=C/c1ccc(N2CCOCC2)cc1`, with “inactive”.

Regarding `COc1ccc(CNC(=O)CC2Oc3ccc(C)cc3NC2=O)cc1` (centres undefined), the Potency entry is “inactive”. Take `Cc1ccc(C)c(NC(=O)c2ccc3nccnc3c2)c1`: the Potency result was “inactive”.

Turning to `O=C(NC(=S)Nc1ccc(Cl)cc1Cl)C1CC1`, the Potency is 20.6 µM (active). The figure for `O=C(C[C@H]1C(=O)N(c2ccc(F)c(F)c2)C[C@@H]1Cc1ccccc1)Nc1ccccc1` is 11.2 µM (active); for `COc1cccc(-n2cc(C(=O)O)c3ccccc3c2=O)c1` it is “inactive”. In the case of `CC(C)(C)c1ccc(C(=O)NCc2ccco2)cc1`, the Potency entry is “inactive”. Consider `COc1ccc(Nc2nc(=O)[nH]nc2C)cc1`, for which the Potency entry was “inactive”. Take `CCOc1ccc(C2c3[nH]c4ccccc4c3CCN2Cc2cn(CC)nc2C)cc1` (centres undefined): the Potency entry is “inactive”. For `CCn1cc(NC(=O)Nc2ccc(OC)c(OC)c2)c(C(N)=O)n1`, the Potency result is “inactive”. With `CCCn1nc(NC(=O)C(C)C)c2cc3cc(OC)ccc3nc21`, the Potency is 29.1 µM (active).

As for `CC(=O)c1ccc(NS(=O)(=O)c2ccc(-c3cc(C)no3)s2)cc1`, the Potency entry is “inactive”. Turning to `CCOC(=O)COn1c(=O)c(-c2ccc(OCC)cc2)[n+]([O-])c2ccccc21`, the Potency entry was “inactive”. In the case of `Cc1csc2nc(COC(=O)c3ccc(NC(=O)COc4ccccc4F)cc3)cc(=O)n12`, the Potency is 18.4 µM (active). As for `Cc1nn(-c2ccccc2)c2c1C(c1cccc([N+](=O)[O-])c1)N(c1ccccc1)C(=O)N2` (centres undefined), the Potency result is “inactive”. Then `N#CCC(=O)N/N=C/c1cn(Cc2ccc3ccccc3c2)c2ccccc12`, with 5.8 µM (active); and `CCOC(=O)c1ccc(CS(=O)c2ccc(Cl)cc2)o1` (centres undefined), with “inactive”; and `Cc1ccc(S(=O)(=O)N2CCN(C(=O)CN3C(=O)NC(C)(c4ccc(Cl)cc4)C3=O)CC2)c(C)c1` (centres undefined), with 23.1 µM (active). Regarding `COc1ccc(NC(=O)C2CCCN(S(=O)(=O)c3cccc4nonc34)C2)cc1Cl` (centres undefined), the Potency entry was “inactive”. `COc1ccc(OCc2ccc(-c3nc(C#N)c(N4CCN(c5ccccc5)CC4)o3)o2)cc1`: the Potency entry is “inactive”. In the case of `O=C(Nc1cccc(F)c1)[C@@H]1CCCN1`, the Potency entry was “inactive”. `Cc1cccc(N(C(=O)c2sc(C)nc2C)C(C(=O)NCC2CCCO2)c2ccccc2)c1` (centres undefined): the Potency entry was “inactive”. The entry for `O=c1c(=O)n(Cc2c(F)cccc2Cl)ccn1Cc1ccccc1` is “inactive”. For the compound `NC(=O)c1sc(-c2ccsc2)cc1N`, the Potency result was “inactive”. On to `Cc1ccc(COc2ccc(/C=N/NC(=O)CN3CCCCC3)cc2)cc1`, for which the Potency entry is “inactive”. The entry for `Nc1ccc(C(=O)OCC(=O)NC2CCS(=O)(=O)C2)cc1[N+](=O)[O-]` (centres undefined) is “inactive”; for `O=C(O)/C=C/c1ccc(S(=O)(=O)N2CCCCCC2)cc1` it is “inactive”; for `COc1cccc(NC(=O)CSc2cc(=O)n(C)c3ccc(Cl)cc23)c1` it is 23.1 µM (active).

In the case of `C#CCNc1ccc(C(=O)OCC)cc1`, the Potency result is “inactive”. The entry for `O=C(CCNC(=O)c1ccc([N+](=O)[O-])cc1)NC1CCCCC1` is “inactive”.
